Each compound was assayed on RIPK4. Conditions: concentration: 1 μM,replicates: in singlicate; n = 1.
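Further: KINOMEscan kinase panel screen.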

Structure (SMILES)	%Inh
Cn1ccc2ncnc(Oc3ccc(NC(=O)Nc4ccnc(C(F)(F)F)c4)c(Cl)c3)c21	0%
Cc1ccc(CC(=O)N2CCc3cc(-c4cn(C)c5ncnc(N)c45)ccc32)cc1 [GSK2634758]	0%
CS(=O)(=O)c1cccc(CNc2nc(Nc3ccc4c(c3)[C@@H]3C[C@@H]4CNC3=O)ncc2C(F)(F)F)c1	77%
CNC(=O)c1ccccc1Nc1nc(Nc2cccc(CS(C)(=O)=O)c2)ncc1C.O=CO [GSK1520489]	98%
Cn1ccc2ncnc(Oc3ccc(NC(=O)Nc4cccc(C(F)(F)F)c4)c(Cl)c3)c21	0%
CN1CCN(CCNc2nc3cc(Oc4ccc(NC(=O)Nc5cc(C(F)(F)F)ccc5F)cc4)ccc3[nH]2)CC1.Cl.Cl [GW768504]	0%
O=C(NCC1CC1)c1ccc(-c2cc(C(=O)NC3CC3)ccc2F)cc1 [GW810445]	0%
N#Cc1cccc(C(=O)NC2CCN(c3ccnc(Nc4ccc(F)cc4)n3)C2)c1 (centres unmarked) [GSK1379708]	6%
FC(F)(F)c1cc(Br)cc(Nc2nccc(-c3cnn4ncccc34)n2)c1 [GW810578]	20%
Cc1ccn2nc(-c3ccc(F)cc3)c(-c3ccncc3)c2c1.Cl [GW457859]	6%
C[C@@H](Oc1cc(-n2cnc3cc(-c4cnn(C)c4)ccc32)sc1C(N)=O)c1ccccc1Cl [GSK580432]	0%
Cn1ccc2ncnc(Oc3ccc(NC(=O)Nc4cncc(C(F)(F)F)c4)c(Cl)c3)c21	0%
CS(=O)(=O)Nc1ccc(-c2ccnc3[nH]ccc23)cc1 [GSK993273]	30%
O=C(Nc1n[nH]c2cc(-c3ccco3)ccc12)C1CC1 [SB-737447]	36%
OCCn1cc(-c2cnc3nnn(Cc4ccc5ncccc5c4)c3n2)cn1	0%
Cc1ccc(Nc2ccnc(Nc3ccc4c(c3)CS(=O)(=O)C4)n2)cc1O.Cl [GW579362]	98.6%
Cn1ccc2ncnc(Oc3ccc(NC(=O)Nc4cccc(C(F)(F)F)c4)c(F)c3)c21	0%
CCOC(=O)N1CCC(n2cnc(-c3ccc(F)cc3)c2-c2ccnc(N)n2)CC1 [SB-219952]	64%
CCn1c(-c2nonc2N)nc2cncc(Br)c21 [SB-738004]	58%

Structure (SMILES)	%Inh
Cl.c1ccc(Oc2ccc(Nc3ccnc4cc(-c5ccc(CN6CCNCC6)o5)ccc34)cc2)nc1 [GW567142]	0%
COc1cccc(C2=C(Nc3cccc(Cl)c3)C(=O)NC2=O)c1 [SB-341556]	4%
CS(=O)c1ccc(-c2coc3ccc(-c4n[nH]c(=O)o4)cc23)cc1 (centres unmarked)	0%
COC(=O)Nc1nc2cc(Oc3ccc(NC(=O)Nc4cc(C(F)(F)F)ccc4Cl)cc3)ccc2[nH]1.Cl [GW697465]	1%
Cn1cc(-c2cccc3c(N)c(C(N)=O)nnc23)cn1	37%
C[C@@H]1CCN(C(=O)N2CCCC2)C[C@@H]1N(C)c1ncnc2[nH]ccc12	13%
Cc1ccc2c(-c3ccnc(Nc4ccc(C(F)(F)F)cc4)n3)cnn2n1 [GW819776]	10%
C[C@@H](Oc1cc(-n2cnc3cc(-c4ccncc4)ccc32)sc1C(N)=O)c1ccccc1Cl [GSK479719]	8%
CCNCC(Cc1ccccc1)NC(=O)c1cc(Br)c(-c2ccnc3[nH]ccc23)s1.Cl.Cl (centres unmarked) [GSK1383280]	20%
Cc1nnc(-c2ccc3occ(-c4ccc(S(C)=O)cc4)c3n2)o1 (centres unmarked)	0%
COc1cc2nccc(Nc3ccc(Oc4ccccc4)cc3)c2cc1OC.Cl [GI261656]	3%
COc1cccc(OC)c1C(=O)Nc1cccc(-c2nn3ccccc3c2-c2ccnc(Nc3cccc(F)c3)n2)c1 [GSK361065]	9%
COc1cc(Nc2nccc(N3CCC(NC(=O)c4cccc(C#N)c4)C3)n2)cc(OC)c1OC (centres unmarked) [GSK1379751]	32%
O=C(Nc1cccc(C(F)(F)F)c1)c1cccc(Oc2ccc3nccn3n2)c1	17%
CC(C)c1nc(-c2cccc(NS(=O)(=O)c3ccccc3)c2)c(-c2ccnc(Nc3ccc4c(c3)CN(C)CC4)n2)s1 [GSK1649598]	36%
CN1CCN(CCCNc2nccc(-c3c(-c4ccc(F)cc4)nn4cc(C(N)=O)ccc34)n2)CC1 [GW622475]	28%
CC(=O)c1c(-c2ccncc2)[nH]c(-c2ccncc2)c1C [GW493036]	0%
COC(=O)c1cccc(NC(=O)NC2CCN(c3ccnc(NCc4ccc(F)cc4)n3)CC2)c1 [GSK1379860]	5%

The compounds below were run on RIPK5. Conditions: concentration: 1 μM,replicates: in singlicate; n = 1.

Structure (SMILES)	%Inh
Cn1ccc2ncnc(Oc3ccc(NC(=O)Nc4ccnc(C(F)(F)F)c4)c(Cl)c3)c21	0%
Cc1ccc(CC(=O)N2CCc3cc(-c4cn(C)c5ncnc(N)c45)ccc32)cc1 [GSK2634758]	62%
CS(=O)(=O)c1cccc(CNc2nc(Nc3ccc4c(c3)[C@@H]3C[C@@H]4CNC3=O)ncc2C(F)(F)F)c1	75%
CNC(=O)c1ccccc1Nc1nc(Nc2cccc(CS(C)(=O)=O)c2)ncc1C.O=CO [GSK1520489]	65%
Cn1ccc2ncnc(Oc3ccc(NC(=O)Nc4cccc(C(F)(F)F)c4)c(Cl)c3)c21	11%
CN1CCN(CCNc2nc3cc(Oc4ccc(NC(=O)Nc5cc(C(F)(F)F)ccc5F)cc4)ccc3[nH]2)CC1.Cl.Cl [GW768504]	3%
O=C(NCC1CC1)c1ccc(-c2cc(C(=O)NC3CC3)ccc2F)cc1 [GW810445]	0%
N#Cc1cccc(C(=O)NC2CCN(c3ccnc(Nc4ccc(F)cc4)n3)C2)c1 (centres unmarked) [GSK1379708]	0%
FC(F)(F)c1cc(Br)cc(Nc2nccc(-c3cnn4ncccc34)n2)c1 [GW810578]	15%
Cc1ccn2nc(-c3ccc(F)cc3)c(-c3ccncc3)c2c1.Cl [GW457859]	0%
C[C@@H](Oc1cc(-n2cnc3cc(-c4cnn(C)c4)ccc32)sc1C(N)=O)c1ccccc1Cl [GSK580432]	15%
Cn1ccc2ncnc(Oc3ccc(NC(=O)Nc4cncc(C(F)(F)F)c4)c(Cl)c3)c21	0%
CS(=O)(=O)Nc1ccc(-c2ccnc3[nH]ccc23)cc1 [GSK993273]	0%
O=C(Nc1n[nH]c2cc(-c3ccco3)ccc12)C1CC1 [SB-737447]	3%
OCCn1cc(-c2cnc3nnn(Cc4ccc5ncccc5c4)c3n2)cn1	0%
Cc1ccc(Nc2ccnc(Nc3ccc4c(c3)CS(=O)(=O)C4)n2)cc1O.Cl [GW579362]	89%
Cn1ccc2ncnc(Oc3ccc(NC(=O)Nc4cccc(C(F)(F)F)c4)c(F)c3)c21	0%
CCOC(=O)N1CCC(n2cnc(-c3ccc(F)cc3)c2-c2ccnc(N)n2)CC1 [SB-219952]	5%
CCn1c(-c2nonc2N)nc2cncc(Br)c21 [SB-738004]	1%

Structure (SMILES)	%Inh
Cl.c1ccc(Oc2ccc(Nc3ccnc4cc(-c5ccc(CN6CCNCC6)o5)ccc34)cc2)nc1 [GW567142]	4%
COc1cccc(C2=C(Nc3cccc(Cl)c3)C(=O)NC2=O)c1 [SB-341556]	16%
CS(=O)c1ccc(-c2coc3ccc(-c4n[nH]c(=O)o4)cc23)cc1 (centres unmarked)	0%
COC(=O)Nc1nc2cc(Oc3ccc(NC(=O)Nc4cc(C(F)(F)F)ccc4Cl)cc3)ccc2[nH]1.Cl [GW697465]	0%
Cn1cc(-c2cccc3c(N)c(C(N)=O)nnc23)cn1	17%
C[C@@H]1CCN(C(=O)N2CCCC2)C[C@@H]1N(C)c1ncnc2[nH]ccc12	24%
Cc1ccc2c(-c3ccnc(Nc4ccc(C(F)(F)F)cc4)n3)cnn2n1 [GW819776]	27%
C[C@@H](Oc1cc(-n2cnc3cc(-c4ccncc4)ccc32)sc1C(N)=O)c1ccccc1Cl [GSK479719]	37%
CCNCC(Cc1ccccc1)NC(=O)c1cc(Br)c(-c2ccnc3[nH]ccc23)s1.Cl.Cl (centres unmarked) [GSK1383280]	32%
Cc1nnc(-c2ccc3occ(-c4ccc(S(C)=O)cc4)c3n2)o1 (centres unmarked)	0%
COc1cc2nccc(Nc3ccc(Oc4ccccc4)cc3)c2cc1OC.Cl [GI261656]	50%
COc1cccc(OC)c1C(=O)Nc1cccc(-c2nn3ccccc3c2-c2ccnc(Nc3cccc(F)c3)n2)c1 [GSK361065]	32%
COc1cc(Nc2nccc(N3CCC(NC(=O)c4cccc(C#N)c4)C3)n2)cc(OC)c1OC (centres unmarked) [GSK1379751]	0%
O=C(Nc1cccc(C(F)(F)F)c1)c1cccc(Oc2ccc3nccn3n2)c1	7%
CC(C)c1nc(-c2cccc(NS(=O)(=O)c3ccccc3)c2)c(-c2ccnc(Nc3ccc4c(c3)CN(C)CC4)n2)s1 [GSK1649598]	8%
CN1CCN(CCCNc2nccc(-c3c(-c4ccc(F)cc4)nn4cc(C(N)=O)ccc34)n2)CC1 [GW622475]	0%
CC(=O)c1c(-c2ccncc2)[nH]c(-c2ccncc2)c1C [GW493036]	0%
COC(=O)c1cccc(NC(=O)NC2CCN(c3ccnc(NCc4ccc(F)cc4)n3)CC2)c1 [GSK1379860]	0%

From paper PMC5540273 (PLoS ONE, 2017)
